In the library only some 3.1% were active in any assay of this set; here they are far more common.
S-ASM inh: inhibitors of human secretory acid sphingomyelinase | P17405 | placental ASM, HMU-PC fluorogenic substrate, 60 min | Potency, µM (highest dose often 57.5 µM), for the others: at the highest dose activity change, negative = inhibition, most hits filed as inhibitors | 340,000 compounds, 0.006% hits | AID 504937
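qHTS format. ASM enzyme prepared from human placenta hydrolyses the fluorogenic substrate HMU-PC0 (9 uM final) over 60 min at 37 °C after a 10 min compound preincubation.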
VDR inh: blocks the human vitamin D receptor; Potency, µM, for the others: max response, negative = inhibition, usual class: inhibitors; 400,000 compounds, 0.93% hits; P11473; VDR-SRC2-3 peptide fluorescence polarization, 2 h; also: % is scaled to controls: 0 for no effect and ±100 for the full control effect
Target sequence (P11473 whole entry, looked up): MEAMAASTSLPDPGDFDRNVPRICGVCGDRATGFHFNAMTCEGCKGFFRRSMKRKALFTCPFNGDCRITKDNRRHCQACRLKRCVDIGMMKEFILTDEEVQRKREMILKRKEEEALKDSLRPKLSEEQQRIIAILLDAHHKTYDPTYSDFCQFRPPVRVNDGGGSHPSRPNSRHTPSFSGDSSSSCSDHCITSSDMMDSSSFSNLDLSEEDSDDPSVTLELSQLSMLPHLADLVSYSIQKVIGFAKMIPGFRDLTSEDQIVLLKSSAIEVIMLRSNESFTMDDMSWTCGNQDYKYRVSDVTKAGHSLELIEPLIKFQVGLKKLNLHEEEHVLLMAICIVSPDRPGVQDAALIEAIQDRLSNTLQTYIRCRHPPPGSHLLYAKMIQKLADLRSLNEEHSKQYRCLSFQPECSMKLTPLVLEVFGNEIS
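FP read-out; VDR + SRC2-3 coactivator peptide; 23 nl compound by pintool; 2 h RT incubation; reagents held at 4 deg C, protected from light.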
TDP1 inh: TDP1 (human) enzyme inhibition. Q9NUW8. recombinant TDP1, AlphaScreen DNA substrate cleavage. Potency, µM (highest dose often 130 µM), for the others: at the top dose activity change, negative = inhibition, usual class: inhibitors. 350,000 compounds, 0.28% hits; also: % is scaled to controls: 0 for no effect and ±100 for the full control effect; nearly all actives have a fitted effect of over 40% in size
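Recombinant human Tdp1 (E. coli-expressed, 1 nM final) preincubated with compounds 15 min at room temperature, then 5'-biotin/3'-phosphotyrosine-FITC DNA substrate (15 nM final) added for 5 min. AlphaScreen beads (10 ug/ml final) added 10 min; cleavage lowers signal.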
Pin1 inhibitor: inhibitors of human Pin1. Q13526. Pin1 FP peptide displacement, HiFluor488, 10 min. Potency, µM (top dose mostly 115 µM), for the others: at the highest dose activity, negative = inhibition, most hits filed as inhibitors. 390,000 compounds, 0.009% hits; active = well fitted inhibition curve with a large enough effect in the polarisation, with a control signal flat, not every such curve was filed as active; inconclusive = small, poorly fitted or top-dose-only effect, or effect the other way, or a change in a side signal; inactive = no such curve, though single readings can be large or run the other way; the % refers to the polarisation; also: % is scaled to controls: 0 for no effect and ±100 for the full control effect
Target sequence (Q13526 whole entry, looked up): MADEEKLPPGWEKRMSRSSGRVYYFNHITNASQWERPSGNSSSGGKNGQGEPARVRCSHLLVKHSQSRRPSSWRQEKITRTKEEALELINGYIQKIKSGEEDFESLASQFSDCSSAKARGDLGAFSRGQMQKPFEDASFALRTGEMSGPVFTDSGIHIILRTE
PLK1 PBD inh: inhibitors of human PLK1 polo-box domain binding | AID 720504 | Potency, µM, for inactives: max response, negative = inhibition, hits mostly inhibitors | Plk1 PBD binding of FITC phosphopeptide, fluorescence polarization | P53350 | 360,000 compounds, 2.8% hits; also: series mostly up to about 57 µM; % is scaled to controls: 0 for no effect and ±100 for the full control effect; nearly all actives have a fitted effect of over 65% in size
Tb PFK block: inhibitors of T. brucei phosphofructokinase; 330,000 compounds, 0.17% hits; T. brucei PFK, ADP-Glo luminescence; Potency, µM (series often up to 57.5 µM), for inactives: at the highest dose activity, negative = inhibition, actives largely listed as inhibitors; O15648;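 also: 0% = uninhibited 1x PFK enzyme wells and -100% = no-enzyme wells; nearly all actives have a fitted effect of over 60% in size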
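Activity is normalized to no-enzyme wells (full inhibition) and 1.25 nM enzyme wells (no inhibition). Reaction: 0.5 mM F6P, 0.1 mM ATP, 45 min RT, ADP-Glo luminescence; concentration-response curves fitted and classed by quality.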
* = called active by the depositor; i = inactive; ? = inconclusive; . = no result shown; ! = a repeat was not active; [ ] = dose if it differs, or a comment. Unless noted, calls follow the shape of the dose curve; as a rule, active = well fitted curve in the direction sought with a large enough effect; inconclusive = small, poorly fitted or top-dose-only effect, or another doubt; inactive = no such curve, though single readings can be large; an effect the other way counts as inactive or inconclusive. Potency is read from the fitted curve at half-maximal effect.

SMILES	S-ASM inh	VDR inh	TDP1 inh	Pin1 inhibitor	PLK1 PBD inh	Tb PFK block
Cc1ccc(NS(=O)(=O)c2cc3c(cc2N(C)C)CCC(=O)N3)cc1C	.	.	0%	6%	.	.
CN(C)c1ccc(NC(=O)CSc2nnc(-c3ccco3)c(-c3ccco3)n2)cc1	-25%	6%	.	1%	-17%	13%
CCOC(=O)/C(=C\c1cccnc1)C(=O)c1cc(C(C)=O)c(Nc2ccccc2)s1	-12%	7.9µM*	-2%	43%	?	-1%
NC(=O)c1cc2ccc(O)cc2oc1=NCc1ccccc1	i	-14%	1%	?	12µM*	3%
CC(NC(=O)c1sc2ncccc2c1-n1cccc1)c1ccccc1 (stereo unspecified)	.	3%	5%	-2%	.	.
CCOC(=O)CN1C(=O)S/C(=C/c2ccc(N3CCCCC3)o2)C1=O	-1%	-14%	2%	?	73%	-17%
Cc1ccccc1C(=O)Nc1sc(C)c(C)c1C(=O)c1ccccc1	-12%	?	6%	?	21µM*	-8%
CSc1nc(-c2ccccc2)nc2c1COC(C)(C)C2	-3%	2%	6%	-1%	30µM*	2%
COC(=O)COc1ccc(NC(=O)Cn2nc(-c3ccccc3)c3ccccc3c2=O)cc1	-1%	-28%	.	-2%	27µM*	0%
Cc1nn(C)c2c1c(-c1ccccc1)cc(=O)n2Cc1ccc(F)cc1	.	-6%	-8%	6%	.	.
COc1ccc(S(=O)(=O)Nc2cccc3cccnc23)c([N+](=O)[O-])c1	.	-2%	1%	1%	.	.
COc1ccc(C2=NC(c3ccc(Cl)cc3)C(c3ccc(Cl)cc3)N2C(=O)N2CCNC(=O)C2)c(OC(C)C)c1 (stereo unspecified)	.	50µM*	15%	.	.	.
Cc1ccc(OC(=O)c2ccc3nc(C)sc3c2)cc1	-3%	?	4%	?	19µM*	2%
Cc1c(NC(=O)CSc2ccc3c(c2)OCCO3)c(=O)n(-c2ccccc2)n1C	-3%	-8%	-2%	0%	27µM*	-4%
CCCCOc1ccc(C(=O)CCN2CCOCC2)cc1	2%	32µM*	5%	1%	24µM*	-4%
CCOc1nc(C#N)nc(N(c2ccccc2)c2ccccc2)n1	.	-3%	0%	1%	.	.
CCOc1ccc(CCNS(=O)(=O)c2cnc[nH]2)cc1OCC	6%	10%	7%	-3%	27µM*	1%
COc1ccc(C)cc1Nc1nc(-c2ccccc2O)nc2ccccc12	-13%	-3%	.	8%	-8%	4%
CSCC[C@H](NC(=O)COc1cc2c(c3oc(=O)c(C)c(C)c13)CCC(C)(C)O2)C(=O)O	54%	-21%	.	-10%	30µM*	7%
Cc1cc2nc3c(=O)n(CCc4ccccc4)c(=O)[nH]c3nc2cc1N	-6%	-27%	0%	.	2.7µM*	-6%
CC[C@H](C)[C@@H]1NC(=O)[C@H](Cc2ccc(O)cc2)NC(=O)[C@@H](N)CSSC[C@@H](C(=O)N2CCC[C@H]2C(=O)N[C@@H](CC(C)C)C(=O)NCC(N)=O)NC(=O)[C@H](CC(N)=O)NC(=O)[C@H](CCC(N)=O)NC1=O	.	-1%	6%	.	.	.
CCCCn1c(SCC(=O)Nc2nnc(C)s2)nnc1-c1ccoc1C	3%	-6%	5%	-2%	1%	1%
O=[N+]([O-])c1ccc(Cl)c(S(=O)(=O)Nc2cccc(S(=O)(=O)NC3=NCCC3)c2)c1	1%	79µM*	4%	-2%	?	0%
Cc1noc(NS(=O)(=O)c2cccc3c(N(C)C)cccc23)c1C	.	25µM*	-4%[56.1 µM]	.	.	.
O=C(c1ccc([N+](=O)[O-])cc1)N1CCN(c2ncc(Br)cn2)CC1	-1%	?	.	-3%	27µM*	-16%
SMILES	S-ASM inh	VDR inh	TDP1 inh	Pin1 inhibitor	PLK1 PBD inh	Tb PFK block
COc1cccc(OC)c1C(=O)Nc1cccc(-c2nc3cc(C)cc(C)c3o2)c1	.	-17%	2%	16%	.	.
COc1ccc(C2Nc3ccccc3C(=O)N2Cc2ccc(-c3ccccc3)cc2)cc1COc1ccc(NC(C)=O)cc1 (stereo unspecified)	.	.	-3%	-11%	.	.
CCOc1ccc(C2NC(=O)c3sc(=S)n(-c4ccccc4)c3N2)cc1 (stereo unspecified)	0%	?	0%	-9%	?	6%
CC(C)(C)c1cnnn1-c1ccc(C(=O)CCl)cc1	4%	79µM*	4%	0%	6.7µM*	2%
CN(C(=O)COC(=O)CSc1ccc([N+](=O)[O-])cc1)C1CCS(=O)(=O)C1 (stereo unspecified)	-2%	6%	-3%[0.505 µM]	-1%	-12%	10%
COc1ccc(Cl)cc1NC(=O)CCN1C(=O)c2ccccc2Sc2ncccc21	.	9%	5%	6%	.	.
CCOc1ccc(N(C(=O)OC(C)(C)C)C(=O)c2ccc(O[Si](C)(C)C(C)(C)C)cc2)c(I)c1	.	2%	9%	-2%	.	.
CCOC(=O)c1c(NC(=O)c2c(C(=O)O)cccc2[N+](=O)[O-])sc2c1CCCC2	11%	?	.	?	12µM*	0%
Cc1ccc(S(=O)(=O)N2CCN(c3nc(-c4cncn4C)nc4ccccc34)CC2)cc1	.	-12%	8%	?	.	.
O=C1C=CC(=O)c2c(O)c(Cl)c(Cl)c(O)c21	.	4.5µM*	-3%	.	.	.
O=C(CSc1ncccc1C(=O)O)NC12CC3CC(CC(C3)C1)C2	0%	20%	-8%	-9%	-9%	-4%
COc1ccc(Nc2nc(-c3ccc4c(c3)NC(=O)CO4)cs2)cc1	-6%	-12%	3%	6%	?	1%
COc1ccc(C2C(=O)N(C3CCCCC3)CC(=O)N2CCc2ccc(C)cc2)cc1OC (stereo unspecified)	.	14%	3%	1%	.	.
O=[N+]([O-])c1ccc(N=NNc2ccccc2)cc1	-2%	-24%	9%	-7%	30µM*	-12%
CC1(C)Cc2c(sc(NC(=O)/C=C/C(=O)O)c2C#N)CO1	-2%	-16%	2%	28%	-4%	-8%
COc1ccc(-c2cnc3nc(/N=C/N(C)C)nn3c2/N=C/N(C)C)cc1	99%	-26%	0%	-1%	24µM*	-1%
CC(=O)O[C@@H]1C(CO[Si](C)(C)C(C)(C)C)=C(Br)C(=O)[C@@H]2O[C@]12C	.	25µM*	-2%	.	.	.
CCCS(=O)(=O)c1nnnn1-c1cccc(OC)c1	-2%	?	7%	-2%	13µM*	-16%
CCC(C(=O)Nc1nc(C)c(C)s1)c1ccccc1 (stereo unspecified)	-2%	1%	.	-1%	0%	-18%

Screens from PubChem.
